# Measurements taken from PubChem BioAssay (EPA / NIEHS).
# The source made the active and inactive calls. Rule for the calls: active = hit-call score of the fitted dose curve at least 0.9, where 1 is the maximum; inactive = score below 0.9.
# Assay: CCTE_Shafer_MEA_acute_per_network_burst_spike_number_std: CCTE's Neural Acute Assay for Standard Deviation of Number of Spikes in a Network Burst, Shafer Lab (AID 2284020);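 note: fitted for decrease in spike-number SD versus DMSO so actives lower it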
# Experimental: CCTE_Shafer_MEA_acute assay is conducted using Axion Biosystems 48 well microelectrode array (MEA) plates and Maestro recording system. Each well of the MEA plate contains a grid of 16 microelectrodes embedded in the culture surface. Electrically active cells, such as neurons, can be cultured over the electrodes, and electrical activity in these cells can be recorded extracellularly. The spontaneous firing of neurons is captured from each electrode on a microsecond timescale providing both temporally and spatially precise data. […] The CCTE_Shafer_MEA_acute assay uses primary cultures of rat cortical neurons. As these cultures mature over time, neural networks develop functional activity and form cohesive networks in which electrical activity can be highly coordinated. Baseline 40-minute recordings are made on days post-plating 13 or 15, followed by a secondary 40-minute recording after chemical exposure.CCTE_Shafer_MEA_acute_per_network_burst_spike_number_std is a component of the CCTE_Shafer_MEA_acute assay. It measures the standard deviation of the number of spikes (action potential firings) in a network burst (temporally-clustered group of spikes across multiple electrodes) during a recording in a microelectrode array (MEA) using Axion Biosystems Maestro 768 channel amplifier with the AxIS adaptive spike detector. The recordings before and after chemical treatment are used to calculate a percent change in the standard deviation of the number of spikes in network bursts in each well.Data from the assay component CCTE_Shafer_MEA_acute_burst_spike_number_std was analyzed into 1 assay endpoint. This assay endpoint, CCTE_Shafer_MEA_acute_burst_spike_number_std, was analyzed in the negative analysis fitting direction relative to DMSO as the negative control and baseline of activity. Using a type of functional reporter, gain or loss-of-signal activity can be used to understand electrical activity.
# Spontaneous activity in the cortical cultures was recorded using an Axion Biosystems Maestro 768 channel amplifier and Axion Integrated Studios (AxIS) v1.8 (or later) software. The amplifier recorded from all channels simultaneously (gain = 1200 x; sampling rate = 12.5 kHz/channel): raw signals were filtered with a Butterworth band-pass filter (300-5000 Hz), which filters out slower local field potentials leaving only fast potentials, i.e., "spikes", arising from extracellular currents associated with action potentials (Pine 2006; Wheeler and Nam 2011). On-line spike detection of filtered signals was conducted with the AxIS adaptive spike detector, using a threshold of 8x the root mean squared (rms) noise on each channel. Any electrodes with rms noise levels greater than 5 uV were grounded (e.g., no data were recorded). Once grounded, an electrode was grounded for the duration of the experiment. All recordings were conducted at 37 C. Wells were deemed usable if on the day of the exposure >/= 10 electrodes were active (defined as >/= 5 spikes/min). On DIV 13 or 15, a minimum of three wells from one cortical culture preparation were treated with each compound (0.03-40 uM). Prior to recording baseline activity, each mwMEA plate was placed in the Maestro at 37 C and allowed to sit for 20 min while firing rates stabilized. Baseline activity (40 min) was recorded before the addition of each compound. An additional 40 min of spontaneous activity was recorded in the presence of each compound. Changes in network parameters relative to baseline were assessed following compound treatment.
SMILES,AC50,outcome
N#CSCSc1nc2ccccc2s1,20 µM (active),
C=CCOC(Cn1ccnc1)c1ccc(Cl)cc1Cl (centres undefined),,inactive
O=C(O)c1ccccc1,,inactive
Cc1nn(C)c(Oc2ccccc2)c1C=NOCc1ccc(C(=O)OC(C)(C)C)cc1,,inactive
CSC(=O)c1cccc2nnsc12,,inactive
CC(C)(c1ccc(O)cc1)c1ccc(O)cc1,,inactive
O=C(c1ccccc1)C1CCCCC1,,inactive
O=C(c1ccc(O)cc1O)c1ccc(O)cc1O,,inactive
CC(C)(C)[C@@H](O)[C@@H](Cc1ccc(Cl)cc1)n1cncn1,,inactive
CCCN(CCC)c1c([N+](=O)[O-])cc(C(F)(F)F)c(N)c1[N+](=O)[O-],,inactive
CCCCC(CC)CN1C(=O)C2C3C=CC(C3)C2C1=O (centres undefined),29.8 µM (active),
CCNc1nc(N)nc(Cl)n1,,inactive
OB(O)O,,inactive
Oc1ccc(C(c2ccc(O)cc2)C(Cl)(Cl)Cl)cc1,5 µM (active),
O=C(Nc1ccc([N+](=O)[O-])cc1Cl)c1cc(Cl)ccc1O,0.37 µM (active),
COC(=O)c1ccccc1C(=O)O,,inactive
CC(C)CCCCCCc1ccc(O)cc1,,inactive
CC1(C)C(C=C(Cl)Cl)C1C(=O)OCc1cccc(Oc2ccccc2)c1 (centres undefined),,inactive
C#CCOC(=O)[C@@H](C)Oc1ccc(Oc2ncc(Cl)cc2F)cc1,,inactive
